Compound activity as filed in PubChem BioAssay.
Hits are enriched below; roughly 3.6% of the tested compounds scored in any of these assays.
Epigenetic derep: derepresses silenced GFP reporter in murine cells | Potency, µM (highest dose often 53.9 µM), most hits filed as activators | murine LDR cells, GFP reporter derepression, 30 h | 280,000 compounds, 0.2% hits | AID 1865; also: nearly all actives have a fitted effect of over 60% in size
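GFP-positive cell count by laser-scanning cytometry (objects 20–120 um) after 30 h, 37 C compound exposure of murine LDR cells; reporter is CMV-GFP integrated at a silenced locus, inducible by HDAC or DNMT inhibitors.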
IMPase Li cell: IMPase inhibition in cells with lithium potentiation | CHO-M1 cells, IP1 TR-FRET (IP-One), carbachol + lithium | Potency, µM (titrated, usually from 59.4 µM), hits mostly inhibitors | 210,000 compounds, 0.35% hits;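 also: IP1 builds up when IMPase is blocked and the TR-FRET signal falls; nearly all actives have a fitted effect of over 50% in size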
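CHO cells stably expressing M1 receptor (2000/well) were cultured 16–30 h, then exposed to compounds with a small lithium addition for 30 min at 37C. IP1 was measured by TR-FRET competition; AC50 from Hill fits.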
NPSR antag: antagonists of human neuropeptide S receptor cAMP signaling | Q6W5P4 | CHO-NPSR cells, cAMP TR-FRET, antagonist mode | Potency, µM (titrated, usually from 38.3 µM), hits mostly inhibitors | 220,000 compounds, 1% hits | AID 1461; also: nearly all actives have a fitted effect of over 50% in size
Target sequence (Q6W5P4 whole entry, looked up): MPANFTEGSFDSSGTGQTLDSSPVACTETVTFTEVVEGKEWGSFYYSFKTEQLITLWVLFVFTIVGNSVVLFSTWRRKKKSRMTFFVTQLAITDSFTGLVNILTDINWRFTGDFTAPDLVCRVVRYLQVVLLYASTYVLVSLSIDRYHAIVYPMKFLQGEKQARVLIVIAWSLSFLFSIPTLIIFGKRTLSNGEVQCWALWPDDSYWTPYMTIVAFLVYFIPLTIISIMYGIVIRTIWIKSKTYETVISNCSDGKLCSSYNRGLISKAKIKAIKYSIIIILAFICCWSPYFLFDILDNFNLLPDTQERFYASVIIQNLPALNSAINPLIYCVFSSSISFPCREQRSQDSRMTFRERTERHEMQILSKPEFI
JMJD2E inh: inhibitors of human JMJD2E histone demethylase | JMJD2E catalytic domain, FDH-coupled NADH fluorescence (FDH is formaldehyde dehydrogenase) | B2RXH2 | Potency, µM (top dose mostly 57.1 µM), hits mostly inhibitors | AID 2147 | 230,000 compounds, 1.6% hits; active = well fitted inhibition curve with a large enough effect, not every such curve was filed as active; inconclusive = small, poorly fitted or top-dose-only effect, or another doubt; inactive = no such curve, though single readings can be large or run the other way; also: nearly all actives have a fitted effect of over 50% in size
Target sequence (B2RXH2 1-337 limits assumed): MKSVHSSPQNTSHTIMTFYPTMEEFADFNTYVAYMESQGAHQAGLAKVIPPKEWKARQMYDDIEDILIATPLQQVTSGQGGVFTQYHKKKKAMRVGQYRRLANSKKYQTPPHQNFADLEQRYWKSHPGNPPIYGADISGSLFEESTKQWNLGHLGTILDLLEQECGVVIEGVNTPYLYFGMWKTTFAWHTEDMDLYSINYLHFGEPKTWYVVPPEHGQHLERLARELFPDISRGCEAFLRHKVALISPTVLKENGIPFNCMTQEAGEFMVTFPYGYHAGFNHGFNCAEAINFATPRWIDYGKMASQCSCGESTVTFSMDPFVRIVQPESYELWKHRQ
GCN5L2 inh: GCN5L2 (KAT2A) acetyltransferase inhibition; 390,000 compounds, 0.21% hits; Q92830; Potency, µM (highest dose often 58.9 µM), usual class: inhibitors; GCN5L2 HAT assay, ThioGlo1 CoA-SH fluorescence
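qHTS, 1536-well. 20nM enzyme, pH 7.5 HEPES/EDTA/Tween-20 buffer; 15 min compound preinc., RT. Start: 75uM H3(1-25), 70uM AcCoA, 50uM ThioGlo1. Read Ex340/Em540 at t=0 (autofluorescence flag) and t=20 min.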
Sfp inh: blocks B. subtilis Sfp PPTase activity | Q9F4F7 | Biochemical Sfp PPTase activity, qHTS | Potency, µM, hits mostly inhibitors | 310,000 compounds, 3.5% hits | AID 1490;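 also: the enzyme is Sfp with the accession as filed and its product quenches rhodamine fluorescence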
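Fluorescence-quenching assay: 15 nM Sfp-PPTase preincubated 15 min at room temperature with compound, then 5 uM rhodamine-CoA and 12.5 uM BHQ-2-labelled YbbR peptide added. Fluorescence (ex 525/em 598 nm) read at start and after 30 min; difference gives rate.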
Numbers stand for hits; 0 = inactive; ? = inconclusive; - = no result shown; ! = a repeat was not active; [ ] = another dose, or the depositor's remark. Unless noted, calls follow the shape of the dose curve; as a rule, active = well fitted curve in the direction sought with a large enough effect; inconclusive = small, poorly fitted or top-dose-only effect, or another doubt; inactive = no such curve, though single readings can be large; an effect the other way counts as inactive or inconclusive.

SMILES	Epigenetic derep	IMPase Li cell	NPSR antag	JMJD2E inh	GCN5L2 inh	Sfp inh
COc1cc([C@@H]2c3cc4c(cc3C(OC3OC5COC(C)OC5C(O)C3O)C3COC(=O)[C@@H]32)OCO4)cc(OC)c1O (stereo partly specified)	0	0	-	0	-	0
Cc1oc(-c2cccc(C(F)(F)F)c2)nc1CN1CCOCC1	11.2µM	0	0	0	0	0
CC(C)N(C(=O)CSc1nc2ccccc2n1Cc1ccccc1)C(C)C	0	0	?	0	0	0
CCCCSCCCNC(=O)C1CCC(CNS(=O)(=O)c2c(C)cc(C)cc2C)CC1 (stereo unspecified)	0	-	-	-	0	-
CN(Cc1ccco1)c1cc(-c2ccc3c(c2)OCO3)ncn1	-	0	-	-	28µM	0
CCc1ccc(/C=C2/SC(N3CCOCC3)=NC2=O)cc1	0	-	0	0	0	0
COCCn1c(=O)cnc2cnc(N3CCNCC3)nc21	-	0	-	-	?	0
CC(=O)c1cccc(OCc2cc(C(=O)N(C)Cc3ccc(C)o3)no2)c1	-	-	-	-	0	25µM
CCOCCCNc1nc2c(C)cccn2c(=O)c1/C=C1\SC(=S)N(C(C)CC)C1=O (stereo unspecified)	3.2µM	-	?	0	0	0
CCCCC(=O)NC(c1ccccc1Cl)c1ccc2cccnc2c1O (stereo unspecified)	-	-	-	-	0	0
CCOC(=O)N1CCC(Nc2cccc(SC)c2)CC1	0	0	0	?	0	56µM
N#CC1=C(N)n2c(s/c(=C\c3ccco3)c2=O)=C(C#N)C1c1ccco1 (stereo unspecified)	0	0	0	?	0	0
COc1ccccc1-c1cncnc1NCCNC(C)=O	-	0	-	-	?	79µM
COC(=O)c1cc2oc3ccccc3c2n1Cc1ccccn1	0	0	0	?	0[0.501 µM]	40µM
CCc1c(C(=O)NCCc2ccc(N3CCCCC3)cc2)[nH]c2ccc(Cl)cc12	-	-	-	-	0	-
Cc1cccc(OCC(=O)NCC(=O)N/N=C/c2ccc(O)cc2O)c1	0	-	0	3.2µM	0	0
Cc1[nH][nH]c(=O)c1C(c1ccc(-c2ccc(F)cc2)o1)c1c(C)[nH][nH]c1=O	0	0	0	0	0	?
Cc1ccccc1/C=N/n1c(-c2cc(-c3ccccc3)n[nH]2)n[nH]c1=S	0	-	0	0	0	56µM
COc1ccc(CN2C(=O)[C@@H]3C(c4ccc(F)cc4)=NO[C@@H]3C2=O)cc1	0	0	0	0	0	0
COc1cccc(C(=O)/C=C2\Sc3ccccc3N2C)c1	0	0	0	?	0	0
Cc1ccsc1/C=C1/CN(C)Cc2c1nc1ccccc1c2C(=O)O	0	-	0[7.67 µM]	0	?	?
CCCN(CCC)C(=O)c1ccc2c(=O)n(Cc3ccco3)c(=S)[nH]c2c1	0	0	0	0	0	13µM
C[C@@H]1OC2C3=C(C(=O)[C@H]4O[C@@H]4[C@H]3O)[C@@H]1[C@H]1[C@H](C)OC=C3[C@H](O)[C@H]4O[C@H]4/C(=N\OCc4ccccc4)[C@@]321	0[10.1 µM]	-	-	-	-	0
O=C(O)c1cc2c(cc1S(=O)(=O)O)[C@H]1[C@@H](C3[C@H]2[C@@]2(Cl)C(Cl)=C(Cl)C3(Cl)C2(Cl)Cl)[C@]2(Cl)C(Cl)=C(Cl)C1(Cl)C2(Cl)Cl (stereo partly specified)	-	0	-	-	-	-
Cc1ccc2nc(/C(C#N)=C\c3ccc(N4CCOCC4)o3)[nH]c2c1	14µM	0	0	0	0	0
SMILES	Epigenetic derep	IMPase Li cell	NPSR antag	JMJD2E inh	GCN5L2 inh	Sfp inh
CC1=NN(c2ccccc2)C(=O)C1/C=C1\NC(=S)NC1=O (stereo unspecified)	0	0	0	?	0	0
CN(C)S(=O)(=O)c1cccc(NC(=S)N/N=C/c2ccc(O)c(O)c2O)c1	0	-	0	7.9µM	0	3.2µM
COCCCN1C(=O)C(=O)/C(=C(/O)c2ccc(OCC(C)C)cc2)C1c1cccnc1 (stereo unspecified)	0	?	0	0	?	0
CCCCCC#CCC#CCC#CCC#CCCCC(=O)O	0	0	0	16µM!	2.2µM	0
Cc1ccc(/C=C/C(=O)Nc2cccc3ncccc23)o1	0	0	0	0	0	20µM
COc1cccc2c(=S)c(CCC(C)=O)c(C)[nH]c12	0	10µM	0	0	0	0
CCN(CC)c1ccc(C=Nc2ccc(N(C)C)cc2)c(O)c1	0	0	?	0	0	50.1µM
COc1cccc(/C=N/Nc2snc(SC)c2C#N)c1	0	0	0	0	0	56.2µM
COC(=O)NC(/C=C/c1ccccc1)C(C(C)=O)C(=O)OC (stereo unspecified)	0	0	-	0	-	0
COc1ccc(Br)cc1CN(C)CC(=O)NCc1ccc(F)cc1	-	-	-	-	0	79.4µM
O=C(Cn1nc(N2CCN(c3ccccc3)CC2)ccc1=O)NCc1cccc(Cl)c1	0	-	-	-	0	-
COC(=O)CNC(c1ccccc1)c1cc(Br)ccc1NC(=O)CCN1CCOCC1 (stereo unspecified)	0	0	0	0	0	31.6µM
CN1CCN(c2ncc3ncc(=O)n(CCC#N)c3n2)CC1	-	0	-	-	0	0
COc1cc([C@@H]2c3cc4c(cc3[C@@H](O[C@@H]3O[C@H]5CO[C@@H](C)O[C@@H]5[C@@H](O)[C@H]3O)[C@@H]3COC(=O)[C@@H]23)OCO4)cc(OC)c1O	0	0	-	0	-	89µM
O=C(Oc1c(Cl)cc(Cl)c2cccnc12)c1cccc([N+](=O)[O-])c1	?	0	0	14µM	0	0
O=C(Nc1ccc(N2CCOCC2)nc1N1CCOCC1)c1cccc(C(F)(F)F)c1	0	-	0	?	0	0
Cc1cc(C)n(CCNC(=O)c2cc(COc3ccc(F)cc3Cl)on2)n1	0	0	0	0	0	0
CCOc1ccc(NC(=S)NNc2ccnc3cc(Cl)ccc23)cc1	0	0	0	0	0	20µM
CC[C@H](C)[C@H](NC(=O)CNC(=O)COc1cc2c(c3oc(=O)cc(C)c13)CCC(C)(C)O2)C(=O)O	-	-	-	-	22.4µM	0
Cc1onc(-c2ccccc2Cl)c1C(=O)Nc1nnc(-c2ccc(Br)cc2)s1	0	8.9µM	0	?	0	0
O=C1C2=C(Nc3cc([N+](=O)[O-])ccc3N2)O[C@@H]1c1ccc([C@H]2OC3=C(Nc4ccc([N+](=O)[O-])cc4N3)C2=O)cc1	-	0	-	-	-	-
Nc1c(C(=O)NCc2ccc(Cl)cc2)sc2nc(-c3ccc(F)cc3)ccc12	0	-	-	-	?	-
